37 molecules from PubChem BioAssay (NCI) can be followed below.

Values joined by “and” are separate entries in the source; they are usually repeats but may differ in a detail not shown here. Equal values may be shown once. The panel holds about 83,000 compounds, 20% with a hit somewhere; the sample as a whole holds those more often.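 Growth was measured after 48 h exposure to one concentration of compound in 96-well plates. Values under 10 count as active.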 Values without a mark were called inactive. Active and inactive are the calls of the source.

The first assay concerns SK-MEL-28 melanoma. The assay can be described thus: NCI-60 one-dose screen, 48 h (100 = growth as untreated, 0 = no growth, -100 = all killed). The note with it: 10 µM. The protocol: Growth inhibition of the SK-MEL-28 human tumor cell line is measured as a screen for anti-cancer activity. Cells are grown in 96 well plates and exposed to the test compound for 48 hours. Compounds are tested at a single concentration, which is 10^-5 M for most compounds. The reported endpoint is percent growth (GI% or GIPRCNT), where numbers from 0 - 100% represent growth inhibition, and numbers from -100% - 0 represent cell death. For example, a value of 40 represents 60% growth inhibition. A value of 0 means no net growth occurred over the course of the experiment. A value of -40 indicates 40% of cells at the beginning of the experiment died by the end of the experiment. A value of -100 means all cells are dead at the end of the experiment.
NCI-60 Human Tumor Cell Lines Screen was performed using the standard one-dose NCI protocol, which is described in more detail at https://dtp.cancer.gov/discovery_development/nci-60/default.htm.
Compounds with GIPRCNT values below 10 were considered active. Activity score was based on GIPRCNT using the following formula: […]
Score is 0 for GIPRCNT values of 100 or above, 50 for GIPRCNT values of 0, and 100 for GIPRCNT values of -100.
Consider `O=C(O)c1c(Cl)c(Cl)c(Cl)c(Cl)c1-c1c2cc(I)c(=O)c(I)c-2oc2c(I)c(O)c(I)cc12`, for which the growth was 105% and 327% and 108%.
On the same count and under the same terms, then `COc1ccc(-c2cscc2N)cc1`, with 96.4%; and `CN(C)C(=O)c1ccc(SC(=S)NCc2ccccc2)cc1`, with 106%.

The same assay, now with this note: 10 µM unless noted.
`O=C1NC(=O)/C(=C/C=C/c2ccccc2)S1`: the growth was 84.6%.
Same read-out and setting: then `O=C(Oc1cccc2cccnc12)c1ccccc1`, with 82.4% and 103%; and `Oc1ccc(/C=N/NC(=S)Nc2ccccc2)nc1`, with 43.1%; and `Oc1c(Br)cc(Cl)cc1C(c1cc(Cl)cc(Br)c1O)C(Cl)(Cl)Cl`, with 38.1%.
Still for that read-out and setting: then `Oc1c(Cl)cc(Cl)c2cccnc12`, with 83.2% and 65.5%; and `CC1SC(=S)N(c2ccc(Cl)cc2)C1=O` (stereo not given), with 210% and 104%.
On the same count and under the same terms, then `COC(=O)c1nc(=S)[nH]c(C(=O)OC)c1C(=O)c1ccccn1`, with 38.1%.
In the case of `CCOC(=O)/C=C/c1ccc([N+](=O)[O-])o1`, the growth was 26.4%.
On the same count and under the same terms, as for `COc1ccc(N=N/N=c2\sc3cc(OC)ccc3n2C)cc1`, the figure is 94%; as for `Cc1c2ccccc2c(C)c2c1ccc1ccccc12`, 92.8%.
On the same count and under the same terms, as for `O=C(/C=C/C=C/c1ccccc1)c1ccco1`, the figure is 123%.
On the same count and under the same terms, then `C=C(Cl)C(=NC(C)(C)C)Nc1ccccc1C`, with 98.4%.
Turning to `O=C1N[C@H]2[C@H](CS[C@H]2CCCCC(=O)N(CCP(c2ccccc2)c2ccccc2)CCP(c2ccccc2)c2ccccc2)N1`, the growth is 99.7%.
The same measure, in the same setting: then `O=C1C2=C(Nc3cc([N+](=O)[O-])ccc3N2)OC1c1c2ccccc2cc2ccccc12` (stereo not given), with 77.5%; and `O=[N+]([O-])c1ccc2c(N=Nc3ccc4ccccc4c3O)c(O)cc(S(=O)(=O)O)c2c1`, with 98.8%; and `Cc1ccc(N=C=C(c2ccccc2)c2ccccc2)cc1`, with 106%.
Still for that read-out and setting: then `O=C(O)c1ccc2c3c(ncnc13)-c1ccccc1C2=O`, with 29.8%; and `C=CCOc1ccc(N=NC(C#N)C#N)cc1`, with 65.1%; and `O=C(/C=C\c1cc(Br)ccc1O)/C=C/c1cc(Br)ccc1O`, with -66.9% (active).
`O=C(/C=C\c1ccccc1)N1c2ccccc2CC1c1c[nH]c2ccccc12` (stereo not given): the growth was 88.8%.
On the same count and under the same terms, as for `CN(Cc1cnc2nc(N)nc(N)c2n1)c1ccc(C(=O)NC(CCC(=O)O)C(=O)O)cc1` (stereo not given), the figure is 62.2%; as for `O=C(Nc1cccc(Br)c1)Oc1ccc(Cl)c2cccnc12`, 25% [100 µM]; as for `CCOC(=O)c1c(C)[nH]c(CO)c1C`, 103%.
The same measure, in the same setting: as for `CCCCCCC(C)c1ccccc1O` (stereo not given) (tested in a mixture with another compound), the figure is 111%; as for `Cc1cc(C(C)(CC(C)C)c2ccc(O)c(C)c2)ccc1O`, 114%; as for `CCC(CCCN(CC)CCc1ccccc1)OC(=O)c1cc(OC)c(OC)c(OC)c1` (stereo not given), 98.5%.
Same read-out and setting: as for `Cc1ccc2nc(C[n+]3ccc4ccccc4c3)ccc2c1`, the figure is 63.5%; as for `CCN(CC)CCOc1ccc(-c2nc3cc(Cl)ccc3s2)cc1`, -79.7% (active); as for `CCCCCC(CCCCC)C(=O)O`, 111%.
For `Cc1ccnc(NC(c2ccccc2)c2ccc3cccnc3c2O)c1` (stereo not given), the growth was 47%.
Same read-out and setting: then `NC(=S)N/N=C/c1ccc(Cl)s1`, with 108%.
Same read-out and setting: then `CCC(c1cccc(O)c1)C(CC)c1cccc(O)c1` (stereo not given), with 63.2%; and `CC(C)(C)c1ccc(O)c(C2CCCCC2)c1`, with 110%.
Take `C1=C(c2ccccc2)C(c2ccc(OCCN3CCCCC3)cc2)Oc2ccccc21` (stereo not given): the growth is -51.2% (active).

Staying with this assay, now noted: 100 µM.
Turning to `O=C(O)c1c(Cl)c(Cl)c(Cl)c(Cl)c1-c1c2cc(I)c(=O)c(I)c-2oc2c(I)c(O)c(I)cc12`, the growth is -55.7% (active).
The same measure, in the same setting: then `COc1ccc(-c2cscc2N)cc1`, with 51.4%; and `CN(C)C(=O)c1ccc(SC(=S)NCc2ccccc2)cc1`, with -34.8% (active).
